PubChem BioAssay AID1159580 (chemical genetic matrix, 2015)
Hit rate of the full screen: of about 5,500 compounds, about 2,000 (36%) were called active. Inconclusive results (about 18%) are left out. No stated cut-off is given here; in the data, active means normalized growth mostly below about 0.91 (no sharp cut-off); inconclusive means no clear call, values can overlap the other calls; inactive means mostly above about 0.92. The list shows a part of the results.

Assay: chemical genetic growth profiling, strain panel (AID 1159580);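 further: tested at 20 µM; growth read once vehicle control cultures reached saturation at 30 °C; 1 = growth at the plate median or of vehicle wells; lower values mean less growth of the strain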
Settings: growth OD

Measured: normalized growth

C=C1c2c(Cl)ccc(O)c2C(O)=C2C(=O)[C@]3(O)C(O)=C(C(N)=O)C(=O)[C@@H](N(C)C)[C@@H]3[C@@H](O)[C@H]12
active: S. cerevisiae deletion strains, locus YLR268W, strain sec22, active compounds read low 0.866 | S. cerevisiae deletion strains, locus YMR058W, strain fet3, active compounds read low 0.841 | S. cerevisiae deletion strains, locus YNL209W, strain ssb2, active compounds read low 0.924
inactive: S. cerevisiae deletion strains, locus YJR075W, strain HOC1, active compounds read low 0.96 | S. cerevisiae deletion strains, locus YKL009W, strain mrt4, active compounds read low 1 | S. cerevisiae deletion strains, locus YKL068W, active compounds read low 0.989 | S. cerevisiae deletion strains, locus YKL085W, strain MDH1 (second series), active compounds read low 0.971 | S. cerevisiae deletion strains, locus YKL085W, strain MDH1, active compounds read low 0.971 | S. cerevisiae deletion strains, locus YKL160W, strain elf1, active compounds read low 0.999 | S. cerevisiae deletion strains, locus YKL190W, strain CNB1, active compounds read low 0.979 | S. cerevisiae deletion strains, locus YKR001C, strain vps1, active compounds read low 0.917 | S. cerevisiae deletion strains, locus YKR026C, strain gcn3, active compounds read low 0.983 | S. cerevisiae deletion strains, locus YKR091W, strain srl3, active compounds read low 0.973 | S. cerevisiae deletion strains, locus YLL001W, strain dnm1, active compounds read low 1.01 | S. cerevisiae deletion strains, locus YLL026W, active compounds read low 0.996 | S. cerevisiae deletion strains, locus YLL041C, strain sdh2, active compounds read low 0.985 | S. cerevisiae deletion strains, locus YLR027C, strain aat2, active compounds read low 1 | S. cerevisiae deletion strains, locus YLR039C, strain RIC1, active compounds read low 0.968 | S. cerevisiae deletion strains, locus YLR058C, strain SHM2, active compounds read low 0.937 | S. cerevisiae deletion strains, locus YLR102C, strain apc9, active compounds read low 0.986 | S. cerevisiae deletion strains, locus YLR113W, strain HOG1, active compounds read low 1.01 | S. cerevisiae deletion strains, locus YLR221C, strain rsa3, active compounds read low 0.935 | S. cerevisiae deletion strains, locus YLR258W, strain gsy2, active compounds read low 0.948 | S. cerevisiae deletion strains, locus YLR262C, strain YPT6 (second series), active compounds read low 0.974 | S. cerevisiae deletion strains, locus YLR262C, strain YPT6, active compounds read low 0.997 | S. cerevisiae deletion strains, locus YLR320W, strain mms22, active compounds read low 0.926 | S. cerevisiae deletion strains, locus YLR330W, strain CHS5, active compounds read low 0.981 | S. cerevisiae deletion strains, locus YLR342W, strain FKS1 (second series), active compounds read low 0.875 | S. cerevisiae deletion strains, locus YLR342W, strain FKS1, active compounds read low 0.965 | S. cerevisiae deletion strains, locus YLR357W, strain rsc2, active compounds read low 0.895 | S. cerevisiae deletion strains, locus YLR370C, strain arc18, active compounds read low 0.988 | S. cerevisiae deletion strains, locus YLR371W, strain rom2, active compounds read low 0.987 | S. cerevisiae deletion strains, locus YLR384C, strain iki3, active compounds read low 0.988 | S. cerevisiae deletion strains, locus YLR418C, strain cdc73, active compounds read low 0.899 | S. cerevisiae deletion strains, locus YML016C, strain PPZ1, active compounds read low 0.968 | S. cerevisiae deletion strains, locus YML032C, strain rad52, active compounds read low 0.937 | S. cerevisiae deletion strains, locus YML120C, strain ndi1, active compounds read low 0.993 | S. cerevisiae deletion strains, locus YML124C, strain tub3, active compounds read low 0.977 | S. cerevisiae deletion strains, locus YMR078C, strain ctf18, active compounds read low 0.983 | S. cerevisiae deletion strains, locus YMR125W, strain sto1, active compounds read low 0.954 | S. cerevisiae deletion strains, locus YMR129W, active compounds read low 0.981 | S. cerevisiae deletion strains, locus YMR205C, strain PFK2, active compounds read low 0.998 | S. cerevisiae deletion strains, locus YMR223W, strain ubp8, active compounds read low 0.969 | S. cerevisiae deletion strains, locus YMR231W, strain pep5, active compounds read low 0.987 | S. cerevisiae deletion strains, locus YMR263W, strain SAP30, active compounds read low 0.957 | S. cerevisiae deletion strains, locus YMR307W, strain GAS1, active compounds read low 0.887 | S. cerevisiae deletion strains, locus YNL067W, strain RPL9B, active compounds read low 0.93 | S. cerevisiae deletion strains, locus YNL071W, strain lat1, active compounds read low 0.96 | S. cerevisiae deletion strains, locus YNL128W, strain TEP1, active compounds read low 0.936 | S. cerevisiae deletion strains, locus YNL153C, strain GIM3, active compounds read low 0.897 | S. cerevisiae deletion strains, locus YNL183C, strain NPR1, active compounds read low 0.947 | S. cerevisiae deletion strains, locus YNL233W, strain BNI4, active compounds read low 0.919 | S. cerevisiae deletion strains, locus YNL248C, strain rpa49, active compounds read low 0.921 | S. cerevisiae deletion strains, locus YNL250W, strain rad50, active compounds read low 0.96 | S. cerevisiae deletion strains, locus YNL271C, strain bni1, active compounds read low 0.961 | S. cerevisiae deletion strains, locus YNL298W, strain CLA4, active compounds read low 1 | S. cerevisiae deletion strains, locus YNL307C, strain MCK1, active compounds read low 0.965 | S. cerevisiae deletion strains, locus YNL322C, strain KRE1 (second series), active compounds read low 0.958 | S. cerevisiae deletion strains, locus YNL322C, strain KRE1, active compounds read low 0.985 | S. cerevisiae deletion strains, locus YNR049C, strain mso1, active compounds read low 0.971 | S. cerevisiae deletion strains, locus YNR052C, strain pop2, active compounds read low 0.99 | S. cerevisiae deletion strains, locus YOL006C, strain TOP1, active compounds read low 0.839 | S. cerevisiae deletion strains, locus YOL012C, strain htz1 0.807 | S. cerevisiae deletion strains, locus YOL147C, strain pex11, active compounds read low 0.975 | S. cerevisiae deletion strains, locus YOR001W, strain rrp6, active compounds read low 0.997 | S. cerevisiae deletion strains, locus YOR061W, strain CKA2, active compounds read low 0.973 | S. cerevisiae deletion strains, locus YOR069W, strain VPS5, active compounds read low 0.974 | S. cerevisiae deletion strains, locus YOR070C, strain gyp1, active compounds read low 0.951 | S. cerevisiae deletion strains, locus YOR080W, strain dia2, active compounds read low 0.988 | S. cerevisiae deletion strains, locus YOR083W, strain WHI5, active compounds read low 0.96 | S. cerevisiae deletion strains, locus YOR106W, strain vam3, active compounds read low 0.974 | S. cerevisiae deletion strains, locus YOR136W, strain idh2, active compounds read low 0.997 | S. cerevisiae deletion strains, locus YOR144C, strain elg1, active compounds read low 0.984 | S. cerevisiae deletion strains, locus YOR184W, strain ser1, active compounds read low 0.978 | S. cerevisiae deletion strains, locus YOR231W, strain MKK1, active compounds read low 0.972 | S. cerevisiae deletion strains, locus YOR265W, strain rbl2, active compounds read low 0.974 | S. cerevisiae deletion strains, locus YOR270C, strain vph1, active compounds read low 0.97 | S. cerevisiae deletion strains, locus YOR290C, strain snf2, active compounds read low 0.916 | S. cerevisiae deletion strains, locus YOR316C, strain cot1, active compounds read low 0.992 | S. cerevisiae deletion strains, locus YPL051W, strain arl3, active compounds read low 0.973 | S. cerevisiae deletion strains, locus YPL055C, strain LGE1, active compounds read low 0.94 | S. cerevisiae deletion strains, locus YPL078C, strain atp4, active compounds read low 1.02 | S. cerevisiae deletion strains, locus YPL106C, strain sse1, active compounds read low 0.898 | S. cerevisiae deletion strains, locus YPL240C, strain hsp82, active compounds read low 1 | S. cerevisiae deletion strains, locus YPL241C, strain CIN2, active compounds read low 0.978 | S. cerevisiae deletion strains, locus YPL256C, strain CLN2, active compounds read low 1.01 | S. cerevisiae deletion strains, locus YPR119W, strain clb2, active compounds read low 0.985 | S. cerevisiae deletion strains, locus YPR141C, strain kar3, active compounds read low 0.979 | S. cerevisiae deletion strains, locus YPR163C, strain tif3, active compounds read low 0.958 | S. cerevisiae deletion strains, locus YPR167C, strain met16, active compounds read low 0.977 | S. cerevisiae deletion strains, strain wtn01, active compounds read low 0.934 | S. cerevisiae strains, strain wild type, active compounds read low 0.95
